Test results from PubChem BioAssay (NCI).
This is part of a sample that, as a whole, favours compounds with a hit. Of some 83,000 tested, about 20% had one in any assay.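 Results are percent growth after 48 hours of single-concentration exposure. 100 means growth as in untreated cells, lower positive values show inhibition; negative values down to -100 show cell death.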 Calls of active or inactive are those of the source. How the source made its calls: active means growth percent below 10; inactive means the rest.

Tests used:
Experiment in all cases: NCI-60 one-dose screen, 48 h (100 = growth as untreated, 0 = no growth, -100 = all killed)
Settings in all cases: 10 µM unless noted
T-47D breast = tested on: T-47D breast
BT-549 breast = tested on: BT-549 breast
MDA-MB-435 melanoma = tested on: MDA-MB-435 melanoma
SW-620 colon = tested on: SW-620 colon
MCF7 breast = tested on: MCF7 breast
HCT-116 colon = tested on: HCT-116 colon
HCC-2998 colon = tested on: HCC-2998 colon
KM12 colon = tested on: KM12 colon

Measured: growth

COc1cc(-c2ccc(-c3ccc(C(=N)N)cc3)s2)cc(OC)c1OC
active: HCC-2998 colon -19.6%
inactive: T-47D breast 55.2% | BT-549 breast 86.3% | MDA-MB-435 melanoma 40.4% | SW-620 colon 20.9% | MCF7 breast 13.6% | HCT-116 colon 15% | KM12 colon 23.4%

COc1ccc(N/N=C/c2cn(-c3ccc(C(=O)O)cc3)nc2-c2cc3ccccc3oc2=O)cc1
inactive: T-47D breast 49.6% | BT-549 breast 77.8% | MDA-MB-435 melanoma 52.4% | SW-620 colon 52.9% | MCF7 breast 49% | HCT-116 colon 49.7% | HCC-2998 colon 41.8% | KM12 colon 48.2%

O=S(=O)(Nc1ccc2ccccc2c1)c1ccc(-c2cnc(C3CC3)o2)cc1
inactive: T-47D breast 29.8% | BT-549 breast 62.6% | SW-620 colon 24.3% | MCF7 breast 22.1% | HCT-116 colon 25.4% | HCC-2998 colon 64.3% | KM12 colon 24.7%
active: MDA-MB-435 melanoma -30.2%

Cc1ccc2c(c1)nc(C)n2-c1ncnc2c1CC(C)c1cc(O)ccc1N2C (stereo not given)
active: MDA-MB-435 melanoma 3.76%
inactive: T-47D breast 33.6% | BT-549 breast 40.8% | SW-620 colon 21.5% | MCF7 breast 19.8% | HCT-116 colon 15.4% | HCC-2998 colon 78.4% | KM12 colon 35.6%

Cc1ccc2c(/C=C/C(=O)c3cc(CN4CCOCC4)c(O)c4nc(C)ccc34)cc(CN3CCOCC3)c(O)c2n1
active: T-47D breast 9.26% | MDA-MB-435 melanoma -62.6% | SW-620 colon 1.06% | MCF7 breast 4.69% | HCT-116 colon -22.9% | KM12 colon -59.3%
inactive: BT-549 breast 12.8% | HCC-2998 colon 22.7%

CCOC(=O)c1nnn(-c2no[n+]([O-])c2-c2ccc(OC)cc2)c1COc1cccc2cccnc12
inactive: T-47D breast 53.1% | SW-620 colon 26% | MCF7 breast 15.2% | HCC-2998 colon 55.4% | KM12 colon 19.7%
active: BT-549 breast -14.7% | MDA-MB-435 melanoma 9.72% | HCT-116 colon 9.49%

C=C(C)[C@@H]1CC[C@]2(C(=O)N3CCN(C)CC3)CC[C@]3(C)[C@H](CC[C@@H]4[C@@](C)(CCC(=O)O)[C@H](C(=C)C)CC[C@]43C)[C@@H]12
inactive: T-47D breast 85.7% | BT-549 breast 96.8% | MDA-MB-435 melanoma 93.6% | SW-620 colon 99.7% | MCF7 breast 82.8% | HCT-116 colon 68.2% | HCC-2998 colon 93.8% | KM12 colon 68.7%

Cc1cc(C(=O)CCCC(=O)c2cc(C)c(O)c(C)c2)cc(C)c1O
inactive: T-47D breast 84.6% | BT-549 breast 112% | MDA-MB-435 melanoma 101% | SW-620 colon 98.9% | MCF7 breast 86.5% | HCT-116 colon 86.8% | HCC-2998 colon 46% | KM12 colon 102%

COc1c2c(cc3c1C(=O)N[C@@H]1[C@@H](O)[C@@H](O)[C@H](O)C[C@@H]31)OCCO2
inactive: T-47D breast 84.9% | BT-549 breast 99.5% | MDA-MB-435 melanoma 108% | SW-620 colon 104% | MCF7 breast 93.9% | HCT-116 colon 102% | HCC-2998 colon 106% | KM12 colon 99.1%

CCN(CC)CCN1C(=O)c2c(c3c4ccccc4[nH]c3c3ccc4ccccc4c23)C1=O
inactive: T-47D breast 48.7% | BT-549 breast 84.5% | HCT-116 colon 29.2% | HCC-2998 colon 85.5%
active: MDA-MB-435 melanoma -84.8% | SW-620 colon 4.79% | MCF7 breast -50.8% | KM12 colon -15.8%

O=C(/C=C/c1cn(-c2ccccc2)nc1-c1ccccc1)CCC(=O)NO
inactive: T-47D breast 96.7% | BT-549 breast 101% | MDA-MB-435 melanoma 112% | SW-620 colon 108% | MCF7 breast 91.6% | HCT-116 colon 84% | HCC-2998 colon 111% | KM12 colon 96.9%

CCNC(=O)N1CCc2c(Br)c3c(c(OC)c2C1Cc1ccc(OC)cc1)OCO3 (stereo not given)
inactive: T-47D breast 20.6% | BT-549 breast 30% | SW-620 colon 19% | MCF7 breast 12.2% | HCT-116 colon 20.9% | HCC-2998 colon 71.3% | KM12 colon 22%
active: MDA-MB-435 melanoma -9.57%

O=C(Oc1ccc2c(c1)sc1nc(-c3ccccc3)[nH]c(=O)c12)C(F)(F)F
active: MDA-MB-435 melanoma -55.4%
inactive: T-47D breast 32.3% | BT-549 breast 44.3% | SW-620 colon 18.4% | MCF7 breast 17.1% | HCT-116 colon 19.8% | HCC-2998 colon 31.2% | KM12 colon 11.2%

COc1ccc(C(c2cc(OC)c(OC)c(OC)c2)N2CCCCC2)cc1 (stereo not given)
inactive: T-47D breast 33.6% | BT-549 breast 49.7% | SW-620 colon 14.5% | MCF7 breast 23.6% | HCT-116 colon 29.1% | HCC-2998 colon 79.6% | KM12 colon 30.2%
active: MDA-MB-435 melanoma -21.8%

N#Cc1c(-c2ccc(Br)cc2)nc2c(N=Nc3ccc(S(N)(=O)=O)cc3)c(N)nn2c1N
inactive: T-47D breast 31.5% | BT-549 breast 73.8% | MDA-MB-435 melanoma 56.2% | SW-620 colon 44.1% | MCF7 breast 31.6% | HCT-116 colon 24.9% | HCC-2998 colon 61.8% | KM12 colon 51.8%

CC1=C2CC/C(C)=C/CC[C@]3(C)O[C@H]3CC/C(C)=C/[C@H]2OC1
inactive: T-47D breast 86% | BT-549 breast 106% | MDA-MB-435 melanoma 98.7% | SW-620 colon 107% | MCF7 breast 105% | HCT-116 colon 101% | HCC-2998 colon 99.6% | KM12 colon 120%

O=C1/C(=C/c2ccccn2)SC(=S)N1N1CCOCC1
inactive: T-47D breast 99.4% | BT-549 breast 99.9% | MDA-MB-435 melanoma 103% | SW-620 colon 97.6% | MCF7 breast 87.4% | HCT-116 colon 104% | HCC-2998 colon 97.7% | KM12 colon 103%

Cc1c(O)cc(-c2cnc(N/N=C/c3ccccc3)s2)c(O)c1C
inactive: T-47D breast 29.7% | BT-549 breast 72.8% | MDA-MB-435 melanoma 95.5% | SW-620 colon 113% | MCF7 breast 72.3% | HCT-116 colon 96.2% | HCC-2998 colon 131% | KM12 colon 90.7%

CCOC(=O)CNC1=C(Cl)C(=O)N(Cc2ccc(Cl)cc2)C1=O
inactive: T-47D breast 93.3% | BT-549 breast 109% | MDA-MB-435 melanoma 105% | SW-620 colon 99.8% | MCF7 breast 99.7% | HCT-116 colon 102% | HCC-2998 colon 103% | KM12 colon 110%

Cn1c2ccccc2c2c3c(c4c5cc(Br)ccc5n(C)c4c21)C(=O)N(O)C3=O
active: T-47D breast -11.2% | HCT-116 colon 4.46%
inactive: BT-549 breast 41.2% | MDA-MB-435 melanoma 22.8% | SW-620 colon 18% | MCF7 breast 10.7% | HCC-2998 colon 57.5% | KM12 colon 34.1%

O=C(/C=C/c1ccco1)Nc1ncc(Cc2cc(Cl)ccc2Cl)s1
inactive: T-47D breast 37.4% | BT-549 breast 17.1% | SW-620 colon 20.6% | MCF7 breast 13.3% | HCT-116 colon 16.3% | HCC-2998 colon 13.9% | KM12 colon 10.4%
active: MDA-MB-435 melanoma -47.3%

Cc1ccc(OCCOCCOCCOc2ccc(C)n(O)c2=S)c(=S)n1O
inactive: T-47D breast 14% | BT-549 breast 50.4% | MDA-MB-435 melanoma 56.3% | SW-620 colon 24.5% | MCF7 breast 20.3% | HCC-2998 colon 57.9% | KM12 colon 30.8%
active: HCT-116 colon 9.46%

O=C(NN1C(=O)CSC1c1cccc([N+](=O)[O-])c1)c1ccc(NC(=O)c2ccccn2)cc1 (stereo not given)
inactive: T-47D breast 94.7% | BT-549 breast 99.6% | MDA-MB-435 melanoma 98.9% | SW-620 colon 104% | MCF7 breast 89.2% | HCT-116 colon 98.3% | HCC-2998 colon 90% | KM12 colon 93.8%

c1csc(-c2cn3nc(-c4c[nH]c5ccccc45)sc3n2)c1
inactive: T-47D breast 23.9% | BT-549 breast 38% | SW-620 colon 22.5% | MCF7 breast 13% | HCT-116 colon 14.7% | HCC-2998 colon 52.4% | KM12 colon 23.8%
active: MDA-MB-435 melanoma -38.4%

O=C(NCc1ccc(Cn2c(=O)sn(-c3ccccc3)c2=O)cc1)OCc1ccc2cccc(O)c2n1
active: T-47D breast -41.7% | BT-549 breast -85% | MDA-MB-435 melanoma -89.9% | SW-620 colon -62.2% | MCF7 breast -43.2% | HCT-116 colon -87% | HCC-2998 colon -71.6% | KM12 colon -15.1%

CCN(CC)CCOc1ccc(/C(=C(\C)Cc2ccc(OC)cc2)c2ccc(OC(=O)NCc3ccccc3)cc2)cc1
inactive: T-47D breast 40.6% | BT-549 breast 77.4% | MDA-MB-435 melanoma 40.7% | SW-620 colon 57.6% | MCF7 breast 20.6% | HCT-116 colon 25.3% | HCC-2998 colon 70.6% | KM12 colon 63.4%

COc1cc(/C=C/C(=O)N2CCN(C(=O)c3cc(OC)c(OC)c(OC)c3)CC2)ccc1OCCCOc1cc2c(cc1OC)C(=O)N1CCC[C@H]1C=N2
active: T-47D breast 7.16% | BT-549 breast -55.9% | MDA-MB-435 melanoma -66.4% | SW-620 colon 4.48% | MCF7 breast 7.86% | HCT-116 colon 7.83% | HCC-2998 colon -39% | KM12 colon -19.5%

CC[C@@H](C(=O)[C@@H](C)[C@@H](O)[C@H](C)[C@@H]1O[C@@H]([C@@H](CC)C(=O)ONC(=O)c2ccccc2O)CC[C@@H]1C)C1O[C@]2(C=CC(=O)[C@]3(CC[C@@](C)([C@H]4CC[C@](O)(CC)[C@H](C)O4)O3)O2)[C@H](C)C[C@@H]1C (stereo not given in full)
inactive: T-47D breast 12.4% | BT-549 breast 36.2% | MDA-MB-435 melanoma 63% | SW-620 colon 40.8% | MCF7 breast 17.8% | HCT-116 colon 36.7% | HCC-2998 colon 58.7% | KM12 colon 51.3%

N#Cc1c(-c2ccccc2)nc2c(c(-c3ccccc3)nn2-c2ccccc2)c1-c1ccc(N2CCCCC2)cc1
inactive: T-47D breast 94.5% | BT-549 breast 104% | MDA-MB-435 melanoma 99.9% | SW-620 colon 99.2% | MCF7 breast 100% | HCT-116 colon 94.2% | HCC-2998 colon 107% | KM12 colon 103%

CCOC(=O)C/C(=N\Nc1cc(=O)[nH]c2ccc(C)cc12)C(=O)OCC
inactive: T-47D breast 107% | BT-549 breast 108% | MDA-MB-435 melanoma 98.6% | SW-620 colon 94.8% | MCF7 breast 94.8% | HCT-116 colon 99.7% | HCC-2998 colon 102% | KM12 colon 100%
